Compounds with a hit are over-represented: about 32% of the library has one in this group of screens.
CYP2C9 inh: inhibitors of human CYP2C9. P11712. CYP2C9 Supersomes, luciferin-H conversion, luminescence. inhibition, % at 5 µM. actives 20% (n = 96,000);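 active = blocking of liver enzyme CYP2C9 beyond about 50% at 5 µM, limit read from the data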
Target sequence (P11712 whole entry, looked up): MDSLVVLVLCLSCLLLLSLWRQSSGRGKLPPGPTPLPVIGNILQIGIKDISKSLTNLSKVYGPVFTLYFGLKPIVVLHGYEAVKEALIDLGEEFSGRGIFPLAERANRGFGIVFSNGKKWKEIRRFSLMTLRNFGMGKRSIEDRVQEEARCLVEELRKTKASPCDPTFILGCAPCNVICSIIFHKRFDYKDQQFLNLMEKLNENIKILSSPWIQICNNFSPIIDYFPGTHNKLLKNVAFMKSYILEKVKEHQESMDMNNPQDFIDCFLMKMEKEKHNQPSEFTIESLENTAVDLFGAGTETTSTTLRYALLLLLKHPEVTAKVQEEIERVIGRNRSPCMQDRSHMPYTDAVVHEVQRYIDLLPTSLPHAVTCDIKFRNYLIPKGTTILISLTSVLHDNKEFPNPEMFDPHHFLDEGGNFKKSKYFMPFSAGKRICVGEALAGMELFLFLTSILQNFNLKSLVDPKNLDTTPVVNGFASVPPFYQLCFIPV
CYP2C19 act: cytochrome P450 2C19 (human) activation. P33261. recombinant CYP2C19, luciferin-H EGE luminescence; hits give high values; 0 = fully inhibited enzyme, 1 = untreated enzyme. activation factor at 5 µM. 96,000 tested, under 10 active. AID 1025;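 active = activation factor of at least 2 at 5 µM in the primary screen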;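 note: 0 = wells with 2.5 mM tranylcypromine and 1 = vehicle-only wells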
CYP2C19 inh: human CYP2C19 inhibition; P33261; AID 778; inhibition, % at 5 µM; CYP2C19 Supersomes, luciferin-H EGE luminescence, 30 min; actives 21% (n = 96,000);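 active = CYP2C19 inhibition above a set limit at 5 µM in the primary screen, cut at about 50% in these data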;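 note: plate controls were negative control wells for no effect and 2.5 mM tranylcypromine positive control for full effect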
PostGolgi yeast: growth inhibition of a yeast mutant, post-Golgi transport screen; inhibition, % at 10 µM; post-Golgi transport phenotypic cell assay; actives 0.9% (n = 98,000);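 note: yeast cells grown in 1536-well plates; yeast grown about 18 h at 30C before absorbance read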
PostGolgi ctrl: growth of the yeast control strain, post-Golgi counter-screen; efflux-deficient yeast background strain, growth absorbance A615, 16 h; inhibition, % at 10 µM; actives 5% (n = 98,000)
CYP2C9 act: activators of human CYP2C9; P11712; recombinant CYP2C9, luciferin-H conversion, luminescence; hits give high values; factor 1 = untreated enzyme, 0 = blocked; activation factor at 5 µM; actives 1.4% (n = 96,000); AID 1024;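 active = activation factor of 2 or more for CYP2C9 at a 5 µM dose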;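 note: 0 = sulfaphenazole-blocked wells and 1 = vehicle-only wells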
* hit, by the source's call. Cut-off read from the data, not from the text of the source, unless noted: active = inhibition above about 30%; inactive = the rest.

How did CCOC(=O)c1[nH]c2cc(OC)c(OC)cc2c1NC(=O)c1nonc1C do in these assays?
CYP2C9 inh: 47.6; CYP2C19 act: 1; CYP2C19 inh: 1.0; PostGolgi yeast: 4.3; PostGolgi ctrl: 4.0; CYP2C9 act: 0.5

How did CCOC(=O)C1=NN(C(=O)c2ccc(C)cc2)C(O)(c2ccc(Cl)cc2)C1 (centres undefined) do in these assays?
CYP2C9 inh: 33.7; CYP2C19 act: 0.4; CYP2C19 inh: 55.5*; PostGolgi yeast: -0.5; PostGolgi ctrl: 10.1; CYP2C9 act: 0.7

Results for Cn1c(=O)c2c(nc(Cl)n2Cc2ccc(Cl)c(Cl)c2)n(C)c1=O ?
CYP2C9 inh: -0.3; CYP2C19 act: 0.9; CYP2C19 inh: 10.3; PostGolgi yeast: 16.1; PostGolgi ctrl: 6.8; CYP2C9 act: 1

How did CC(=Nc1ccccc1)Nc1ccccc1 do in these assays?
CYP2C9 inh: -9.4; CYP2C19 act: 0.2; CYP2C19 inh: 78.9*; PostGolgi yeast: 2.8; PostGolgi ctrl: -0.1; CYP2C9 act: 1.1

What do the screens show for `CCOC(=O)C(Cc1ccccc1)NS(=O)(=O)c1ccc(NC(C)=O)cc1` (centres undefined)?
CYP2C9 inh: 3.2; CYP2C19 act: 0.3; CYP2C19 inh: 66.7*; PostGolgi yeast: -0.3; PostGolgi ctrl: 1.5; CYP2C9 act: 1

What do the screens show for `CCCCCC(C)n1[nH]c(=O)cc1N` (centres undefined)?
CYP2C9 inh: 19.2; CYP2C19 act: 0.9; CYP2C19 inh: 10.0; PostGolgi yeast: 6.1; PostGolgi ctrl: 6.6; CYP2C9 act: 0.8

What do the screens show for `COC(=O)c1sc2ccccc2c1-n1cccc1C(=O)C(=O)Nc1ccccc1`?
CYP2C9 inh: 100.4*; CYP2C19 act: 0.8; CYP2C19 inh: 24.3; PostGolgi yeast: -12.4; PostGolgi ctrl: 11.9; CYP2C9 act: 0

What do the screens show for `COc1cccc(C2C3=C(N=C4SCC(=O)N42)c2ccccc2CC3)c1OC` (centres undefined)?
CYP2C9 inh: 60.1*; CYP2C19 act: 0.1; CYP2C19 inh: 87.0*; PostGolgi yeast: 22.5; PostGolgi ctrl: 40.4*; CYP2C9 act: 0.4

Results for Cc1cccc(NC2=C(Cl)C(=O)OC2NC(=O)c2ccccc2)c1 (centres undefined) ?
CYP2C9 inh: 53.5*; CYP2C19 act: 0.6; CYP2C19 inh: 39.5; PostGolgi yeast: -3.1; PostGolgi ctrl: 2.4; CYP2C9 act: 0.5

Results for CSc1ccccc1NC(=O)Nc1ccc(F)c(Cl)c1 ?
CYP2C9 inh: -0.3; CYP2C19 act: 1; CYP2C19 inh: -3.9; PostGolgi yeast: 0.9; PostGolgi ctrl: 13.1; CYP2C9 act: 1

How did c1ccc(-n2cnnc2SCc2nc3ccccc3s2)cc1 do in these assays?
CYP2C9 inh: 11.6; CYP2C19 act: 0.6; CYP2C19 inh: 39.3; PostGolgi yeast: -4.7; PostGolgi ctrl: -0.8; CYP2C9 act: 0.9

What do the screens show for `Cc1ccc(CNC(=O)C23CN(Cc4ccccc4)CC2C(c2cccc([N+](=O)[O-])c2)=NO3)cc1` (centres undefined)?
CYP2C9 inh: 60.7*; CYP2C19 act: 0.1; CYP2C19 inh: 88.2*; PostGolgi yeast: -1.5; PostGolgi ctrl: -0.6; CYP2C9 act: 0.4

How did O=C(c1cc(-c2ccc(Cl)cc2)n(-c2ccc(Cl)c(Cl)c2)n1)N1CCOCC1 do in these assays?
CYP2C9 inh: -5.2; CYP2C19 act: 0.9; CYP2C19 inh: 12.3; PostGolgi yeast: -8.7; PostGolgi ctrl: 40.4*; CYP2C9 act: 1.1

How did CCOC(=O)/C(N=Nc1ccc(F)cc1)=C(/O)c1ccc([N+](=O)[O-])cc1 do in these assays?
CYP2C9 inh: 15.6; CYP2C19 act: 0.8; CYP2C19 inh: 18.2; PostGolgi yeast: 5.3; PostGolgi ctrl: 3.5; CYP2C9 act: 0.8

Results for CN(C)S(=O)(=O)N1CCN(S(=O)(=O)c2ccc(F)cc2)CC1 ?
CYP2C9 inh: -0.5; CYP2C19 act: 0.9; CYP2C19 inh: 13.0; PostGolgi yeast: -2.6; PostGolgi ctrl: 22.1; CYP2C9 act: 1

What do the screens show for `NC(=O)NC(=O)Nc1ccccc1Cl`?
CYP2C9 inh: -14.8; CYP2C19 act: 1.2; CYP2C19 inh: -20.2; PostGolgi yeast: 15.3; PostGolgi ctrl: 2.7; CYP2C9 act: 1.1

What do the screens show for `COc1nc(OC)nc(N2CCC(NC(=O)C(Cc3ccc(C(C)C)cc3)NC(C)=O)CC2)n1` (centres undefined)?
CYP2C9 inh: 57.1*; CYP2C19 act: 0.6; CYP2C19 inh: 36.2; PostGolgi yeast: 7.0; PostGolgi ctrl: -8.3; CYP2C9 act: 0.4

What do the screens show for `O=C(O)CSC12CC3CC(C1)CC(C(=O)O)(C3)C2`?
CYP2C9 inh: -7.6; CYP2C19 act: 1.2; CYP2C19 inh: -16.4; CYP2C9 act: 1.1

Compound activity: PubChem BioAssay, several laboratories
